In PubChem BioAssay (NCI):
The panel holds about 83,000 compounds, 20% with a hit somewhere; the sample as a whole holds those more often.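 96-well plates, one dose, 48 hours. Percent growth reported; active if below 10.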 Values without a mark were called inactive. Active and inactive are the calls of the source.

What was measured:
Assay in all cases: NCI-60 one-dose screen, 48 h (100 = growth as untreated, 0 = no growth, -100 = all killed)
Conditions in all cases: 10 µM unless noted
NCI-H23 lung = tested on: NCI-H23 lung
NCI-H226 lung = tested on: NCI-H226 lung
NCI-H322M lung = tested on: NCI-H322M lung
HOP-62 NSCLC = tested on: HOP-62 NSCLC
NCI-H460 lung = tested on: NCI-H460 lung
HOP-92 NSCLC = tested on: HOP-92 NSCLC
NCI-H522 lung = tested on: NCI-H522 lung
A549/ATCC NSCLC = tested on: A549/ATCC NSCLC
786-0 renal = tested on: 786-0 renal
COLO 205 colon = tested on: COLO 205 colon
DU-145 prostate = tested on: DU-145 prostate
K-562 leukemia = tested on: K-562 leukemia
MALME-3M melanoma = tested on: MALME-3M melanoma
MDA-MB-231 breast = tested on: MDA-MB-231 breast
RXF 393 renal = tested on: RXF 393 renal
SF-268 CNS = tested on: SF-268 CNS
SF-295 CNS = tested on: SF-295 CNS
SF-539 CNS = tested on: SF-539 CNS
UACC-257 melanoma = tested on: UACC-257 melanoma
M14 melanoma = tested on: M14 melanoma

| SMILES | growth (NCI-H23 lung) | growth (NCI-H226 lung) | growth (NCI-H322M lung) | growth (HOP-62 NSCLC) | growth (NCI-H460 lung) | growth (HOP-92 NSCLC) | growth (NCI-H522 lung) | growth (A549/ATCC NSCLC) | growth (786-0 renal) | growth (COLO 205 colon) | growth (DU-145 prostate) | growth (K-562 leukemia) | growth (MALME-3M melanoma) | growth (MDA-MB-231 breast) | growth (RXF 393 renal) | growth (SF-268 CNS) | growth (SF-295 CNS) | growth (SF-539 CNS) | growth (UACC-257 melanoma) | growth (M14 melanoma) |
| --- | --- | --- | --- | --- | --- | --- | --- | --- | --- | --- | --- | --- | --- | --- | --- | --- | --- | --- | --- | --- |
| NCC(O)C(O)C(O)C(O)CO (stereo not given) | 98.2% | 93.4% | 100% | 91.4% | 102% | 80.7% | 102% | 78.4% | 99.2% | 101% | 101% | 103% | 90.5% | 91.9% | 109% | 96.2% | 106% | 101% | 85% | 93.9% |
| OC(CBr)CCBr (stereo not given) | 105% | 110% | 101% | 97.2% | 102% | 102% | 96.5% | 90.8% | 103% | 105% | 110% | 100% | 85.6% | 104% | 109% | 104% | 94% | 96.3% | 87.8% | 104% |
| CC(=O)Oc1c(Cl)cccc1-c1ccccc1 | 111% | 98.9% | 92.7% | 103% | 102% | 94.8% | 94.3% | 89.9% | 104% | 111% | 104% | 101% | 111% | 98.4% | 110% | 95.1% | 103% | 104% | 87.6% | 108% |
| C#CC(O)c1ccccc1 (stereo not given) | 106% | 99.7% | 104% | 108% | 104% | 85.9% | 102% | 101% | 95.6% | 108% | 110% | 99.3% | 99.7% | 101% | 112% | 112% | 110% | 99.7% | 102% | 101% |
| CCOC(=O)CNC(=O)Sc1ccc(C(C)(C)C)cc1 | 98.1% | 87.2% | 79.6% | 122% | 102% | 138% | 69.6% | 109% | 102% | 119% | 114% | 71.9% | 90.7% | 105% | 118% | 107% | 102% | 94% | 111% | 102% |
| CCN(Cc1ccc(Cl)c(Cl)c1)c1ccc2nc(N)nc(N)c2c1C | -76.6% (active) | -62.2% (active) | -94.3% (active) | -74.2% (active) | -95.8% (active) | -90.9% (active) | -64.7% (active) | -55.9% (active) | -89.5% (active) | -96.1% (active) | -85.5% (active) | -83.9% (active) | -84% (active) | -84.9% (active) | -80.1% (active) | -70.1% (active) | -62.8% (active) | -97.8% (active) | -77.7% (active) | -70.1% (active) |
| CCOC(=O)Nc1nccs1 | 112% | 99.6% | 99.6% | 103% | 104% | 92.3% | 104% | 98.3% | 100% | 104% | 109% | 119% | 97.3% | 87% | 108% | 117% | 108% | 101% | 98% | 106% |
| CC(C)c1ncc([N+](=O)[O-])n1C | 103% | 102% | 126% | 118% | 106% | 104% | 96.4% | 96.9% | 108% | 108% | 122% | 123% | 129% | 118% | 115% | 121% | 127% | 98.2% | 97.2% | 103% |
